In ChEMBL document CHEMBL4513216, “Probing the Open Global Health Chemical Diversity Library for Multistage-Active Starting Points for Next-Generation Antimalarials” (ACS Infect Dis, 2020) one finds INHIBITION data, which are given here for 68 compounds.

Hit rate of the full screen: of about 68,000 compounds, about 2,700 (4%) showed an effect of 50% or more. For the sample, strong results were picked, then their nearest neighbours and some compounds at random.

This assay deals with Plasmodium berghei. Briefly: Screen against P. berghei liver stage (PbLuc), transformed with Luciferase, at 2uM. It counts as functional, HepG2. The following applies: tested at 2 uM.
With `Cc1cccc(-c2nc(CN3CCc4c(ncn4C)C3)no2)c1`, the INHIBITION came to 14.82%.

In the case of `CC(C)CN1CCC(C(=O)Nc2cc(C(F)(F)F)c[nH]c2=O)CC1`, the INHIBITION worked out at -68.89%. For the compound `CCN1CC(C(=O)NCc2ccnc(-n3cccn3)c2)CC1=O` (stereo not drawn), the INHIBITION is 2.46%. With `Cc1cccc(C(=O)N2CCCCC2c2[nH]ncc2S(C)(=O)=O)c1` (stereo not drawn) the figure was 52.69%; with `CCc1cnc(NCC(c2ccncc2)N2CCOCC2)nc1` (stereo not drawn), 0.12%; with `Cn1nc(C2CCN(C(=O)c3cnccn3)C2)cc1CCO` (stereo not drawn), -18.15%. As for `O=C1C[C@@H]2CCN(Cc3ccccc3)C[C@@H]2CCN1c1ccccc1`, the INHIBITION is on record as 44.84%. Consider `Cc1ccc(CN2C[C@@H]3COC[C@H](NS(C)(=O)=O)[C@@H]3C2)s1`, for which the INHIBITION was 8.88%. Consider `NCC1(c2cccc(C(F)(F)F)c2)CCCC1`, for which the INHIBITION was found to be 23.45%. With `Cc1ccc([C@]2(O)CC[C@H]3CN(Cc4cccc(Cl)c4Cl)C[C@H]32)nc1` the figure was 45.82%; with `Cc1ccc(-n2ccnc2)c(C(=O)NCCCN(C)C)c1`, 20.21%; with `Cc1ccc(NC(=O)[C@H]2C[C@H](C(=O)O)CN(CC3CC3)C2)cn1`, 38.15%. Consider `c1csc(CNCC2COCc3c(-c4ccoc4)nnn3C2)n1` (stereo not drawn), for which the INHIBITION is recorded as -45.9%.

`CN(C)CCCNC(=O)c1cc(-c2ccc3c(c2)CCO3)n[nH]1`: the INHIBITION worked out at -4.01%. On to `CCn1ncc2c1C(COCC1CC1)N(Cc1ccccn1)CC2` (stereo not drawn), for which the INHIBITION is 1.74%. With `CCc1nnc(Nc2cc(C)nc(C3CCN(c4ccncn4)C3)n2)s1` (stereo not drawn) the figure was 37.36%; with `CN1CCN(S(C)(=O)=O)Cc2cccnc21`, 58.97%. Turning to `CCC(C(=O)NC(C)(C)C)n1ccc2ncccc2c1=O` (stereo not drawn), the INHIBITION was determined as 8.09%. With `Cc1cc(CN(C)C(=O)CN2CCCC2=O)no1` the figure was 51.36%. Consider `Fc1ccc(Cc2cnc(C3CCCN3)cn2)cc1` (stereo not drawn), for which the INHIBITION is -2.89%. Regarding `CC(C)N1CCC2(CC1)CN(C)C(=O)C[C@H]2C(F)(F)F`, the INHIBITION was found to be -24.39%. As to `c1ccc(-n2nnnc2NCc2ccc3c(c2)OCO3)cc1`, the INHIBITION is given as -26.04%. With `CCn1cnnc1CNC(=O)N(C)Cc1c(F)cccc1Cl` the figure was -17.88%; with `Cn1cc(CN2CCCC(CCc3ccc(F)cc3)C2)cn1` (stereo not drawn), 2.3%. In the case of `CC(C)Nc1cccc(CNC(=O)N2CCC(N3CC=CC3)C2)c1` (stereo not drawn), the INHIBITION came out at 58.34%. For `O=C(CCc1ccc(O)cc1)N1CCC(Cc2ccc(CO)cc2)C1` (stereo not drawn), the INHIBITION worked out at 11.28%.

Consider `Cc1nc(C2CCCN2CCCS(=O)(=O)N(C)C)no1` (stereo not drawn), for which the INHIBITION was 9.36%.

As to `Cc1nc(O)c2nnn(C[C@H]3CCCN3C(=O)CCC3CCCC3)c2n1`, the INHIBITION is given as 6.57%.

Turning to `NC(=O)CCNC(=O)C1(N2CCCCC2)Cc2ccccc2C1`, the INHIBITION was 14.19%. Regarding `O=C(NCc1nccs1)N1CCOC(c2ccccc2Cl)C1` (stereo not drawn), the INHIBITION is recorded as -71.45%. For the compound `CCCSc1ncc(-c2nccn2CCC(N)=O)cn1`, the INHIBITION is listed as 60.13%.

On to `COc1nccnc1N1CCCC2(C1)C(=O)N(C)c1ccccc12` (stereo not drawn), for which the INHIBITION was determined as -8.8%. With `O=C1COC2(COCCN(c3cnccn3)C2)CN1c1cccc(F)c1` (stereo not drawn) the figure was 50.81%; with `CS(=O)(=O)CCN1CCCC1c1noc(C2CC2)n1` (stereo not drawn), 21.83%; with `COCCN1C[C@H]2CN(C(=O)C3CC3)CCN2C1=O`, 14.65%. As to `CN1CCC2(CC1)CN(C)C(=O)C[C@@H]2C(F)(F)F`, the INHIBITION is listed as 6.22%. Consider `CCc1nc(C2CCCN2C(=O)CCn2cncn2)no1` (stereo not drawn), for which the INHIBITION is listed as 7.54%. With `CCOc1ccccc1NC(C)C(=O)N(C)Cc1cccc(F)c1` (stereo not drawn), the INHIBITION is recorded as 4.8%.

Regarding `Cn1c(CC2CCS(=O)(=O)C2)nnc1SCCOc1cccc(Cl)c1` (stereo not drawn), the INHIBITION is listed as 42.62%. Turning to `Cc1cc(C)cc(N2CC(c3nnc(N)s3)CC2=O)c1` (stereo not drawn), the INHIBITION is 35.41%. The value for `O=C(c1ccc2c(c1)CCC2)N1CCCCC1C1OCCO1` (stereo not drawn) was -44.52%. The value for `CC(C)[C@H]1CN(c2cnccn2)C[C@@H]1NC(=O)C1(C#N)CCOCC1` was 2.3%; that for `Cn1ncc2c1CN(Cc1ccccc1F)CC2COCC1CC1` (stereo not drawn) was 21.42%. On to `COC(=O)c1ccn(COc2ccccc2Cl)n1`, for which the INHIBITION came to 8.41%. With `COC(=O)CCCNC(=O)Nc1ccccc1OC` the figure was -3.99%.

Turning to `Cc1nn(C)c(C)c1CC(=O)NCC1(C(N)=O)CCOCC1`, the INHIBITION is listed as 60.59%. On to `CC(Cn1cncn1)NC(=O)Nc1ccc(COC2CCCC2)cc1` (stereo not drawn), for which the INHIBITION turned out to be 1.01%.

As for `CCN(CC)CC1CN(Cc2ccc(C)s2)Cc2nccn2C1` (stereo not drawn), the INHIBITION was -0.18%. With `CCc1ncncc1C(=O)N1CCCN(Cc2ccc(C#N)cc2)CC1`, the INHIBITION was determined as 68.24%. As to `Cc1ncsc1C(=O)N(C)Cc1ccncc1`, the INHIBITION is given as -25.22%.

For `CCc1cccc(OC2CN(C(=O)[C@@H](N)[C@@H](C)O)C2)c1`, the INHIBITION is on record as 18.28%. With `O=C(Nc1ccncc1)C1=NN(c2ccccc2)C(=O)CN1` the figure was 17.59%; with `CCOC(=O)c1ccccc1NC(=O)CN(C)Cc1ccccc1Cl`, 16.25%; with `O=C(Cn1nc2c(cc1=O)CCCC2)NC(C(=O)O)c1ccccc1` (stereo not drawn), 25.23%.

Consider `O=C(CCN1CCOCC1)N1CCC(Cc2ccc(CO)cc2)C1` (stereo not drawn), for which the INHIBITION is -11.66%. With `CCc1nc(-c2ccc(NC(=O)N3CCC4(CC3)OCCO4)cc2)no1` the figure was -16.82%. The value for `CC(C)CCN1CCNC(=O)C1CC(=O)NCCc1cc(O)ncn1` (stereo not drawn) was 17.99%; that for `Cc1nc(N2CCC(CN3CCCC3)CC2)c2cnn(C)c2n1` was 7.08%; that for `O=C([C@H]1COC[C@H]2CN(c3ccncn3)C[C@H]21)N1CCCC1` was 53.55%. The value for `c1ccc(CCN2CCN(c3ccc4nncn4n3)CC2)cc1` was -2.47%.

For `Nc1nc2nc(C3CCCN(C(=O)c4cncs4)C3)ccc2s1` (stereo not drawn), the INHIBITION turned out to be 52.82%. With `Cc1cccc(C(=O)N2CCCC(Cc3cncc4ccccc34)C2)n1` (stereo not drawn) the figure was 33.77%.

Turning to `CCc1ncncc1C(=O)N1CCCN(Cc2ccccc2C)CC1`, the INHIBITION is -23.42%. With `O=C(O)c1ccccc1-n1cnc(CN2CCCc3ccccc32)c1` the figure was 37.36%; with `CC(C)NC(=O)C1CN(C(=O)N2CCCC2)CC12CCOCC2` (stereo not drawn), 17.51%. Turning to `CN(CC(=O)Nc1ccccc1C(=O)NC1CC1)Cc1ccccc1Cl`, the INHIBITION is recorded as 19.66%. In the case of `NCCCn1nc(C(F)(F)F)c2c1CCC2`, the INHIBITION worked out at 58.18%. On to `COCCOc1cc(C)ccc1NC(=O)N(C)Cc1cnn(C)c1`, for which the INHIBITION was determined as 64.16%.
